# From PubChem BioAssay
# Results filed as inconclusive are left out. Activity calls are given as the source filed them.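 Rule for the calls, unless noted: active = viability at or under a set limit in both replicates, limit being median viability minus 3 SD (cut at about 48% in these data, passing the limit was not always enough); inconclusive = at or under the limit in just one replicate; inactive = at or above the limit in both replicates.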
# What was measured:
# [1] = reducers of endogenous Her2 protein level, primary screen, SKBR3 breast tumor cells, AlphaScreen, ATP viability (AID 461;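 active = Her2 level under about 52% in both replicate screens, with viability over 70% of control, limit read from the data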;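 for Her2 level: lower value means less Her2 protein in the cells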;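 for viability: percent of carrier control wells set as 100% viability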); conditions: 18-24 h, measured here: SKBR3 viability, ATP luminescence, at 10 µM
# [2] = biological target: Receptor tyrosine-protein kinase erbB-2 (Homo sapiens) (UniProt P04626); test: as above; conditions: 18-24 h, at 10 µM, stronger effect = lower value
# Chain of Receptor tyrosine-protein kinase erbB-2 (Homo sapiens) (P04626 whole entry, looked up): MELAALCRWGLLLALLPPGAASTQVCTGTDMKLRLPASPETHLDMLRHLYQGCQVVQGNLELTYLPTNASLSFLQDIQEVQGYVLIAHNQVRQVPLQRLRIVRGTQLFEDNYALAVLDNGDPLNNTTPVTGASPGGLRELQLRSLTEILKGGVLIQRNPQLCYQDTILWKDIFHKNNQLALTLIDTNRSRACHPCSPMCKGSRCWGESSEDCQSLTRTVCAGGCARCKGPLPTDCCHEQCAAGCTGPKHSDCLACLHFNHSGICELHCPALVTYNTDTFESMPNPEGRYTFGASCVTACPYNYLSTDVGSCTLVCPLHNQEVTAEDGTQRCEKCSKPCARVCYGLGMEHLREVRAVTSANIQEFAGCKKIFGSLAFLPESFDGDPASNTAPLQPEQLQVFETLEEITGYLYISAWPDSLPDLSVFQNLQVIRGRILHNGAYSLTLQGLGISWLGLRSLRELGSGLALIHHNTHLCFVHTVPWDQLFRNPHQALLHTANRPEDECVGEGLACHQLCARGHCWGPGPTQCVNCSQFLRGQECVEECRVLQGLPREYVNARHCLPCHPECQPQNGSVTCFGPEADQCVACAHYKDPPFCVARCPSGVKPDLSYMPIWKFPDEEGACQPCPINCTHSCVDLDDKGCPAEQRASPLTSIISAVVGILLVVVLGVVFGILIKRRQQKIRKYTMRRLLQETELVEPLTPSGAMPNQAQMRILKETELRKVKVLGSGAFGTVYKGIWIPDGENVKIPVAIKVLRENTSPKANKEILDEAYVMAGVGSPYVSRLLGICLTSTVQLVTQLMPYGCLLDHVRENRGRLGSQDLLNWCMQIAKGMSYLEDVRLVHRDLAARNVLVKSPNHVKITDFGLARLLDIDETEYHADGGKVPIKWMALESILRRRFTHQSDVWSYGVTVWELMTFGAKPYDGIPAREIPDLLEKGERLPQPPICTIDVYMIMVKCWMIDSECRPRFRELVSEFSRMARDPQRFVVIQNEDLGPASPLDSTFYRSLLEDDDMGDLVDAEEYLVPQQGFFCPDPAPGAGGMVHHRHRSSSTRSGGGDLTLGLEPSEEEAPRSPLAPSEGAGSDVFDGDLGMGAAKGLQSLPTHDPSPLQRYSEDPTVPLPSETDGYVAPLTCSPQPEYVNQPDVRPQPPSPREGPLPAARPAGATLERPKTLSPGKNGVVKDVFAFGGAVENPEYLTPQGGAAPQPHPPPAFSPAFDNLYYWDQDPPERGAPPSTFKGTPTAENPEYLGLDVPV
# [3] = SK-BR-3 cell growth inhibitors, pilot screen, 24 h, human (AID 572;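 active = viability at or below 10% of carrier control in both of two separate runs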;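 note: compound exposure lasted between 18 and 24 h rather than exactly 24 h; 100% = carrier-treated control wells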); conditions: SK-BR-3 viability, CellTiter-Glo luminescence, at 10 µM, stronger effect = lower value
# [4] = HUVEC growth inhibition – cell-based, human, primary screen (AID 575;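 active = viability at or below 30% in both replicate assays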;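 note: 100% = median of untreated cell wells with 0.1% DMSO on each plate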); conditions: HUVEC proliferation, CellTiter-Glo luminescence, 72 h; at 10 µM; stronger effect = lower value
# [5] = growth inhibitors of H69AR lung tumor, primary screen, human, duplicate replicates (AID 580); conditions: H69AR lung tumor cells viability, ATP luminescence, 72 h; at 10 µM; stronger effect = lower value;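 note: 100% = mean luminescence of untreated wells and 0% = no signal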
# [6] = reversal of MRP1-mediated doxorubicin resistance, pilot screen, H69AR cells, doxorubicin co-treatment (AID 601;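 active = viability loss from added drug above about 55%, and viability with drug at most 40%, in both replicates, limit read from the data, passing the limit was not always enough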); conditions: CellTiter-Glo, 72 h, at 10 µM; for differential viability (reversal): stronger effect = higher value
# [7] = 384-well plate pilot, post-Golgi transport modulator project, inhibition of yeast transport mutant growth (AID 636; in the data active = inhibition above about 31%); conditions: absorbance 615 nm, about 18 h, stronger effect = higher value
# [8] = growth suppression of yeast trafficking mutant, preliminary HTS, modulators of trafficking downstream of Golgi apparatus project, 1536-format plate, OD 615 nm (AID 637; in the data active = inhibition above about 30%); conditions: yeast transport mutant growth, absorbance 615 nm, 18 h; stronger effect = higher value
# [9] = OD615 S. cerevisiae growth inhibition, permissive medium, pilot counter-assay, permissive growth control for S. cerevisiae lifespan shortening project (AID 705;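 active = growth inhibition above 25% in both replicates, a cutoff set 3 SD above the mean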); conditions: OD615, 24 h, at 10 µM, stronger effect = higher value
# [10] = Restrictive medium S. cerevisiae growth inhibition, OD615, pilot screen of yeast lifespan reduction project, restrictive growth control (AID 706;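 active = growth inhibition above a set limit, 3 SD over mean compound inhibition, in both replicates, cut at about 43% in these data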;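 note: modified DeaD lifespan yeast strain shifted to restrictive glucose medium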); conditions: OD615, 48 h, at 10 µM, stronger effect = higher value
# [11] = viability gain of MRP-1-high H69AR cells under doxorubicin, pilot screen, MRP-1 activator project, CellTiter-Glo, duplicate (AID 807;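 active = viability increase at or above a cutoff of the median across tested compounds plus 3 SD, cut at about 8.5% in these data, passing the limit was not always enough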;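 note: compound pretreatment 18-22 h then 72 h combined with doxorubicin; 0% = doxorubicin alone and 100% = vehicle without doxorubicin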); conditions: H69AR viability with doxorubicin, CellTiter-Glo luminescence; at 10 µM; stronger effect = higher value
# [12] = growth suppression of beta-catenin knockout HCT116, pilot screen, human colon tumor cells (AID 823;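 active = cell viability at or below a set limit in both duplicate runs, the limit being the all-compound median minus 4 SD, cut at about 23% in these data, passing the limit was not always enough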;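 note: 0% = wells killed by 20 µM Hyamine and 100% = untreated DMSO cell wells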); conditions: CellTiter-Glo, 60 h, at 10 µM, stronger effect = lower value
# [13] = growth suppression of PTEN-deleted HCT116, pilot screen, cell-based, HCT116 clonal line, CellTiter-Glo (AID 824;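 active = viability at or below 27.92% in each of two runs, the all-compound median minus 4 SD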;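 note: 0% = 20 µM Hyamine control and 100% = vehicle cell control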); conditions: 60 h, at 10 µM, stronger effect = lower value
# [14] = inhibitors of the yeast RAM network, pilot screen, dse1pr::URA3 reporter, 5-FOA selection (AID 869;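 active = inhibition over a set limit, the all-compound mean plus 3 SD, in both replicate runs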;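 note: 0% = DMSO wells with no growth and 100% = 10 µM 1-NA-PP1 with full growth; RAM network block rescues cells from 5-FOA so hits raise OD615 growth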); conditions: S. cerevisiae dse1pr::URA3 5-FOA growth, OD615, 2 d; at 10 µM; stronger effect = higher value; strain carries analog-sensitive mutant Cbk1 kinase
# [15] = RAM signaling pathway blockade in yeast – S. cerevisiae, Pdr1DBD-CYC8 efflux-inhibited sensitized strain, primary screen (AID 1298;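 active = RAM network inhibition above 8.4% in each of two replicates, 3 SD over the compound average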;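 note: 0% = DMSO untreated cells without growth and 100% = 10 µM 1-NA-PP1 full growth; higher means more yeast growth rescued from 5-FOA killing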); conditions: S. cerevisiae cbk1-as DSE1-URA3 strain, 5-FOA growth OD615, 2 d; at 50 µM; stronger effect = higher value
# [16] = H69AR cells + 2 uM doxorubicin, measured here: viability with 2 uM doxorubicin, stronger effect = lower value
# [17] = H69AR cells, compound alone cytotoxicity
Compound,viability [1] [%],Her2 level [2],viability [3],viability [4],viability [5],differential viability (reversal) ([6]; H69AR cells + 2 uM doxorubicin),"viability [6, 16] [%]","viability [6, 17] [%]",inhibition [7],inhibition [8],growth inhibition [9],growth inhibition [10],viability increase [11],viability [12],viability [13],inhibition [14],RAM network inhibition [15]
Cc1ccnc(NC(=O)C2CCC(CNc3c(N4CCCC4)c(=O)c3=O)CC2)c1 (stereo not drawn),93,93.5% (inactive),93% (inactive),92.2% (inactive),90.2% (inactive),1.23% (inactive),89,90.2,-0.64% (inactive),-3.83% (inactive),-3.06% (inactive),4.16% (inactive),-1.61% (inactive),72.4% (inactive),71.6% (inactive),0.595% (inactive),-0.21% (inactive)
Cc1cccc(-n2nc3c(c2NC(=O)CCC2CCCCC2)CS(=O)C3)c1C (stereo not drawn),95,94.5% (inactive),95% (inactive),86.3% (inactive),90.9% (inactive),1.55% (inactive),89.3,90.9,-4.13% (inactive),1.33% (inactive),-8.41% (inactive),1.94% (inactive),-1.85% (inactive),91.8% (inactive),92.1% (inactive),1.02% (inactive),1.36% (inactive)
COC(=O)CN1C(=O)CC(C)(C)S(=O)c2ccccc21 (stereo not drawn),114,110% (inactive),114% (inactive),118% (inactive),99.3% (inactive),8.85% (inactive),90.4,99.3,-4.4% (inactive),16.3% (inactive),-14.5% (inactive),-3.88% (inactive),-0.45% (inactive),107% (inactive),99.7% (inactive),0.32% (inactive),2.09% (inactive)
Cc1ccc(-n2c3c(cc(C(=O)NCCCN4CCOCC4)c2=O)C(=O)CC(C)(C)C3)cc1,109,110% (inactive),109% (inactive),87% (inactive),85% (inactive),-13% (inactive),97.9,85,0.53% (inactive),-3.67% (inactive),-4.99% (inactive),-4.07% (inactive),-1.54% (inactive),101% (inactive),104% (inactive),-0.26% (inactive),3.35% (inactive)
COc1cccc(C2C(C(=O)c3ccc(C)o3)=C(O)C(=O)N2CCCN(C)C)c1 (stereo not drawn),99.5,90.5% (inactive),99.5% (inactive),100% (inactive),108% (inactive),12.6% (inactive),95,108,-4.73% (inactive),7.14% (inactive),-10.7% (inactive),-11.7% (inactive),-1.16% (inactive),102% (inactive),96.1% (inactive),-0.125% (inactive),1.67% (inactive)
O=C(CN1C(=O)c2ccccc2S1(=O)=O)NCc1ccccc1Cl,90.5,108% (inactive),90.5% (inactive),99% (inactive),89.3% (inactive),6.38% (inactive),82.9,89.3,-2.05% (inactive),-2.17% (inactive),-8.21% (inactive),-12.6% (inactive),-0.47% (inactive),102% (inactive),100% (inactive),0.125% (inactive),4.41% (inactive)
COc1cccc(C2=NOC(C(=O)Nc3cc(C)nn3-c3ccccc3)C2)c1OC (stereo not drawn),93,91% (inactive),93% (inactive),68.7% (inactive),28.6% (active),-43.9% (inactive),72.5,28.6,2.31% (inactive),-1.83% (inactive),1.31% (inactive),12% (inactive),-5.04% (inactive),68.3% (inactive),60.2% (inactive),2.12% (inactive),-0.06% (inactive)
CC(C)n1c(CN2CCN(C)CC2)nc2c1c(=O)n(C)c(=O)n2C,95.5,86% (inactive),95.5% (inactive),93.8% (inactive),98.5% (inactive),9.28% (inactive),89.2,98.5,-7.57% (inactive),1.8% (inactive),-7.82% (inactive),4.92% (inactive),0.07% (inactive),101% (inactive),103% (inactive),0.885% (inactive),5.22% (inactive)
CCC(C)(NC(=O)c1ccc(=O)[nH]c1)C(=O)NC1CCCC1 (stereo not drawn),102,96.5% (inactive),102% (inactive),107% (inactive),94.1% (inactive),12.3% (inactive),81.8,94.1,-5.2% (inactive),-0.67% (inactive),-11.7% (inactive),-35% (inactive),0.76% (inactive),105% (inactive),97.9% (inactive),1.92% (inactive),2.77% (inactive)
CCCCN(C)C(=O)c1ccc(CS(=O)(=O)c2ccccc2C)o1,93,86.5% (inactive),93% (inactive),120% (inactive),81.3% (inactive),-5.93% (inactive),87.2,81.3,1.28% (inactive),-2.17% (inactive),6.16% (inactive),14.7% (inactive),-1.67% (inactive),93.8% (inactive),91.7% (inactive),-0.45% (inactive),3.61% (inactive)
CC1CCN(C(=O)Cn2cc3c(n2)CCCC3)CC1,97,116% (inactive),97% (inactive),97.1% (inactive),96.4% (inactive),-4.43% (inactive),101,96.4,6.67% (inactive),-4.5% (inactive),-7.6% (inactive),-2.46% (inactive),0.91% (inactive),100% (inactive),99.9% (inactive),0.615% (inactive),3.48% (inactive)
O=C(O)C1CCCN(S(=O)(=O)c2ccc(Cl)s2)C1 (stereo not drawn),91,124% (inactive),91% (inactive),102% (inactive),93.1% (inactive),4.47% (inactive),88.6,93.1,-4.8% (inactive),0.5% (inactive),-4.79% (inactive),7.83% (inactive),0.34% (inactive),100% (inactive),102% (inactive),2.21% (inactive),0.99% (inactive)
C=CCOC(=O)COc1ccc2c(C)c(C)c(=O)oc2c1C,106,92.5% (inactive),106% (inactive),97.9% (inactive),125% (inactive),19.5% (inactive),106,125,-0.81% (inactive),-3.49% (inactive),-18.3% (inactive),-15.6% (inactive),2.23% (inactive),101% (inactive),95.9% (inactive),1% (inactive),2.98% (inactive)
COc1cccc(-c2nc3n(n2)C(c2cccs2)C(C(=O)Nc2cccnc2)=C(C)N3)c1 (stereo not drawn),78,79% (inactive),78% (inactive),83.2% (inactive),101% (inactive),-5.46% (inactive),107,101,-2.93% (inactive),-0.67% (inactive),-13.1% (inactive),-6.04% (inactive),-2.26% (inactive),87.2% (inactive),93% (inactive),-0.145% (inactive),5.84% (inactive)
C=C(C)Cn1c(-c2ccccc2)nc2ccccc21,80,102% (inactive),80% (inactive),117% (inactive),96.1% (inactive),0.815% (inactive),95.3,96.1,-2.8% (inactive),-1.45% (inactive),-10.1% (inactive),-9.65% (inactive),-1.92% (inactive),80.2% (inactive),87.8% (inactive),1% (inactive),5.93% (inactive)
CC1CCc2nn(CC(=O)NCCN3CCCCC3C)cc2C1 (stereo not drawn),85,104% (inactive),85% (inactive),103% (inactive),90% (inactive),-2.58% (inactive),92.6,90,-2.18% (inactive),0.83% (inactive),0.05% (inactive),-11% (inactive),-1.56% (inactive),101% (inactive),98.5% (inactive),2.96% (inactive),1.89% (inactive)
CN1CCN(C2=C(Cl)C(=O)N(c3cccc(Cl)c3)C2=O)CC1,80.5,96.5% (inactive),80.5% (inactive),87.7% (inactive),85% (inactive),4.44% (inactive),80.5,85,0.26% (inactive),5.67% (inactive),-16.8% (inactive),-5.5% (inactive),-1.68% (inactive),96.3% (inactive),104% (inactive),0.75% (inactive),2.62% (inactive)
Cc1cccc(CN2CCC(CNC(=O)C3CCCN(S(=O)(=O)c4cnc[nH]4)C3)CC2)c1 (stereo not drawn),98,95.5% (inactive),98% (inactive),98.8% (inactive),89.8% (inactive),2.14% (inactive),87.6,89.8,-5.2% (inactive),-0.66% (inactive),-0.3% (inactive),-2.77% (inactive),0.07% (inactive),101% (inactive),106% (inactive),1.33% (inactive),4.03% (inactive)
O=C(Cc1cccs1)Nc1ccccc1NC(=O)Cc1cccs1,81,87.5% (inactive),81% (inactive),107% (inactive),94.7% (inactive),3.74% (inactive),91,94.7,-1.15% (inactive),-7.83% (inactive),-1.23% (inactive),-8.9% (inactive),-4% (inactive),92% (inactive),91.9% (inactive),0.905% (inactive),-0.25% (inactive)
